Measured values taken from the supplement of paper PMC10338343.
± gives the standard deviation.

Tested on: MILI (PIWIL2) piRISC loaded with L1MC piRNA (26 nt)
Experiment: pre-steady-state target cleavage rate (min^-1); guide: L1MC piRNA 5'p-UAACUAAAUACUAUGCAAGCUGUAGG; MIWI and MILI are mouse PIWI proteins and EfPiwi is from a freshwater sponge; tags in brackets are library labels; higher = faster piRNA-guided slicing of the target
Outline: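 A burst-and-steady-state fit was used to obtain the pre-steady-state cleavage rate. The input data were sequencing reads of uncleaved targets, normalised to depth and to weakly complementary targets, from a […] transcribed, DNA-blocked target RNA library mixed with 1 nM active affinity-purified piRISC holding one synthetic guide, with or without 500 nM GTSF1 partner protein, in HEPES–potassium acetate buffer at 33 °C for 0–8 or 0–960 min. Three trials were pooled and k3 was capped at 0.0001 min^-1.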

[1] = auxiliary factor: 500 nM mouse GTSF1
[2] = auxiliary factor: none (no GTSF1)
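Also: 1 nM active piRISC with 0.1 nM target library at 33 °C single turnover.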

Sequence | pre-steady-state target cleavage rate [1] | pre-steady-state target cleavage rate [2]
UCCUGGAUGUGCAUGCAUUGUAUUUAGUUA | 0.0212 ± 0.0051 | 0.00604 ± 0.0024
UCCUGGAUGUCGUUGCAUAGUAUCUUAGUUA | 0.0991 ± 0.021 | 0.00848 ± 0.0026
UCCUGGAUGUGUUGCAUAGUAUUUAGUUA | 0.173 ± 0.022 | 0.00684 ± 0.0022
UCCUGGUACAGCUUGGUAAGUAUUUAGUUA | 0.113 ± 0.018 | 0.00809 ± 0.0033
UCCUGGUACAGCUUUCAUAGUAUUUAGUUA | 0.22 ± 0.042 | 0.0103 ± 0.0032
UCCUGGAUGUGCUUGCUUAGUAUAUAGUUA | 0.0668 ± 0.011 | 0.00411 ± 0.0025
UCCUGGAUGUCGUUGCAUAGUAUUUGAGUUA | 0.145 ± 0.034 | 0.00339 ± 0.0032
UCCUGGAUGUGCUUGCAAUGUAUUUAGUAA | 0.0131 ± 0.0037 | 0.00545 ± 0.0027
UCCUGGAUGAGCUUGCAUAGGUAUUUAGUUA | 0.00411 ± 0.0031 | 0.00493 ± 0.0023
UCCUGGUACACGUUGCAUAGUAUUUAGUUA | 0.19 ± 0.045 | 0.0113 ± 0.0051
UCCUGGAACAGCUUGCAUAGUUAUUUAGUUA | 0.0126 ± 0.0059 | 0.00339 ± 0.0029
UCCUGGAACAGCUUGCAUAGUGAUUUAGUUA | 0.0178 ± 0.007 | 0.00499 ± 0.0023
UCCUGCUACAGCUUGCAUUCUAUUUAGUUA | 0.0454 ± 0.0087 | 0.00339 ± 0.0024
UCCUGGUACAGGAAGCAUAGUAUUUAGUAA | 0.167 ± 0.023 | 0.00332 ± 0.0019
UCCUGGAUCGAGCUUGCAUAGUAUUUAGUUA | 0.201 ± 0.016 | 0.0122 ± 0.0026
UCCUGGAUGUCGAAGCAUAGUAUCUUAGUUA | 0.0223 ± 0.0048 | 0.00455 ± 0.0025
UCCUGGAUGAGCUUGAUAGUAUUUAGUUA | 0.017 ± 0.0068 | 0.00442 ± 0.0028
UCCUGGAUCAGCUUGCUUAGUAUAUAGUUA | 0.234 ± 0.014 | 0.00803 ± 0.0031
UCCUGGAUGAGCUUGCAUAGUAUUUAGUAUA | 0.218 ± 0.028 | 0.00501 ± 0.0033
UCCUGGAUGUCCUAUGCAUAGUAUUUAGUUA | 0.0987 ± 0.02 | 0.00575 ± 0.0022

Sequence | pre-steady-state target cleavage rate [1] | pre-steady-state target cleavage rate [2]
UCCUGGAUCAGGUUGCUUAGUAUUUAGUUA | 0.189 ± 0.011 | 0.00878 ± 0.0023
UCCUGGUACAGCUUGCAUAGUAUUUAAUUA | 0.0793 ± 0.022 | 0.00528 ± 0.0035
UCCUGGAUGAGCUUCCUUAGUAUUUAGUUA | 0.132 ± 0.019 | 0.00577 ± 0.0024
UCCUGGAUCAGCUUGAUAGUAUUUAGUUA | 0.0575 ± 0.0091 | 0.00451 ± 0.002
UCCUGGUUCAGCUUGCAUAGAAUUUAGUUA | 0.0374 ± 0.011 | 0.003 ± 0.0029
UCCUGGAUCAGCUUGCUUAGUAUUUUGUUA | 0.16 ± 0.015 | 0.00583 ± 0.0022
UCCUCCUACACCUUGCAUAGUAUAUAGUUA | 0.199 ± 0.028 | 0.00295 ± 0.0027
UCCUGGAUGUCGAAGCAUAGUAUCUAGUUA | 0.0263 ± 0.0077 | 0.00418 ± 0.0019
UCCUGGAUGUGCUUGCAUAGUUAUUAGUUA | 0.00903 ± 0.0055 | 0.00639 ± 0.0025
UCCUGGAUGUCCUUGGAUAGUAUUUUGUUA | 0.139 ± 0.031 | 0.00318 ± 0.0024
UCCUGGAUGUCGAUGCAUAGUAGUUAGUUA | 0.0193 ± 0.005 | 0.00415 ± 0.0021
UCCUGGAUGUCGAAGGCAUAGUAUUUAGUUA | 0.0371 ± 0.0065 | 0.00443 ± 0.0024
UCCUGGAUGUCCUUGCAUAGUAUCUUAGUUA | 0.0833 ± 0.017 | 0.00566 ± 0.0029
UCCUGGAUGAGCUUGCAUAGUUAUUAGUUA | 0.00731 ± 0.0048 | 0.00364 ± 0.0023
UCCUGGAUGUGCUUGCUUAGUAUUUAGUAA | 0.0779 ± 0.014 | 0.00576 ± 0.0018
UCCUGGAACAGCUUGGUAAGUAUUUAGUAA | 0.11 ± 0.017 | 0.00425 ± 0.0016
UCCUGCUAGAGCUUGCAUAGUAUUUACUUA | 0.175 ± 0.042 | 0.00284 ± 0.0026
UCCUCCUACAGCGUUGCAUAGUAUUUAGUUA | 0.296 ± 0.021 | 0.0063 ± 0.0021
UCCUGGAUGUCGAAGCAUAGUAUUUAGUGA | 0.0495 ± 0.015 | 0.00324 ± 0.0026
UCCUGGUACAGCUUGCAUAGUAUUAGUUA | 0.327 ± 0.053 | 0.00515 ± 0.003

Sequence | pre-steady-state target cleavage rate [1] | pre-steady-state target cleavage rate [2]
UCCUGCUACAGCUUGCAAUCUAUUUAGUUA | 0.0303 ± 0.0068 | 0.00243 ± 0.0019
UCCUGGAUCAGCUAGCAUAGUAUUUUGUUA | 0.19 ± 0.021 | 0.00333 ± 0.0023
UCCUGGAUGUGCUUGCAAAGUUUUUAGUUA | 0.00595 ± 0.0038 | 0.0065 ± 0.0023
UCCUGGAUGAGCAAGCAUAGUAUUUAGUAA | 0.123 ± 0.018 | 0.00443 ± 0.0027
UCCUGGAACAGCAUGGAUAGUAUUUAGUUA | 0.243 ± 0.016 | 0.00742 ± 0.0028
UCCUGGAUGUCCUUGCAUAGUAAUUAGUUA | 0.111 ± 0.019 | 0.00618 ± 0.0018
UCCUGGAUCAGCUUGCAAGUAUUUAGUUA | 0.0793 ± 0.011 | 0.00478 ± 0.0023
UCCUGGAUGAGCUUGCUUUGUAUUUAGUUA | 0.0408 ± 0.01 | 0.00403 ± 0.0028
UCCUGGAUGUCCUUGCAGAGUAUUUAGUUA | 0.0231 ± 0.011 | 0.00501 ± 0.0024
UCCUGGAUCAGCUUUGCAUAGUAUUUAGUUA | 0.297 ± 0.016 | 0.0075 ± 0.0028
UCCUGGAUGUGCUUGCAUAGUAUUAUAGUUA | 0.15 ± 0.025 | 0.006 ± 0.0028
UCCUGGAUCAGCUUGGAUAGUAUUAAGUUA | 0.162 ± 0.027 | 0.00386 ± 0.0022
UCCUCCUAGAGCUAGCAUAGUAUUUAGUUA | 0.218 ± 0.015 | 0.00391 ± 0.0022
UCCUGGAUGUCGAUGCAUAGUAUUUAGUUG [g2:g17:cont:t1G] | 0.0776 ± 0.013 | 0.00604 ± 0.0026
UCCUGGAUGUCCUUGCAUAGUAUUUUAGUUA | 0.107 ± 0.017 | 0.0134 ± 0.0036
UCCUGGAUGAGCUUGCAAUGUAUUUAGUAA | 0.0194 ± 0.0045 | 0.00717 ± 0.0024
UCCUGGAUGUGCUUGCAUAGUUAUUUAGUUA | 0.0061 ± 0.0048 | 0.00419 ± 0.0033
UCCUGGAUGUCCUUGCAUACUUUUUAGUUA | 0.00626 ± 0.004 | 0.0024 ± 0.0022
UCCUCCUACAGCUUGAUAGUAUUUAGUUA | 0.147 ± 0.014 | 0.00404 ± 0.0022
UCCUGGAUGUCGUUGCAUAGUAAUUUGUUA | 0.00776 ± 0.005 | 0.00315 ± 0.0027
